The results in this text go back to PubChem BioAssay (NCI).

Common to all, as to test: NCI-60 one-dose screen, 48 h (100 = growth as untreated, 0 = no growth, -100 = all killed)
The test system of experiment [1] is HCT-15 colon. The note with it: 10 µM unless noted.
Experiment [2] deals with HT29 colon. The settings on record: 10 µM unless noted.
The subject of experiment [3] is SNB-75 CNS. The settings on record: 10 µM unless noted.
The subject of experiment [4] is SNB-19 CNS. The settings on record: 10 µM unless noted.
In experiment [5] the test system is U251 CNS. The settings on record: 10 µM unless noted.
For experiment [6], the system named is PC-3 prostate. The note with it: 10 µM unless noted.
Experiment [7] deals with SK-MEL-5 melanoma. The settings on record: 10 µM unless noted.
For experiment [8], the system named is UACC-62 melanoma. The note with it: 10 µM unless noted.
For experiment [9], the system named is LOX IMVI melanoma. The note with it: 10 µM.
Experiment [10] has as its system SK-MEL-28 melanoma. The note with it: 10 µM unless noted.
The test system of experiment [11] is SK-MEL-2 melanoma. The settings on record: 10 µM unless noted.
For experiment [12], the system named is EKVX NSCLC. The note with it: 10 µM unless noted.
Experiment [13] concerns SN12C renal. The note with it: 10 µM unless noted.
The subject of experiment [14] is UO-31 renal. The note with it: 10 µM unless noted.
Experiment [15] has as its system TK-10 renal. The settings on record: 10 µM unless noted.
Experiment [16] concerns ACHN renal. The note with it: 10 µM unless noted.
The subject of experiment [17] is CAKI-1 renal. The settings on record: 10 µM unless noted.
Experiment [18] has as its system A498 renal. The settings on record: 10 µM unless noted.
The subject of experiment [19] is CCRF-CEM leukemia. The note with it: 10 µM unless noted.
Experiment [20] concerns MOLT-4 leukemia. The note with it: 10 µM unless noted.

Compounds without any hit were thinned out: in the full panel of roughly 83,000, 20% have a hit.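 Values shown are percent growth following 48 h exposure of cells in 96-well plates to a single concentration of compound; below 10 was considered active.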 Values without a mark were called inactive. Calls of active or inactive are those of the source.

On to `O=C1C=C[C@H](O)[C@@]2(CO)O[C@@H]12`, for which the growth was 104% in experiment [1]; 53.9% in [2]; 81% in experiment [3]; 100% in experiment [4]; 91.4% in experiment [5]; 82.3% in experiment [6]. The growth is 100% in [7]; 65.8% in experiment [8]; 66.7% in experiment [9]; 42.1% in experiment [10]; -12.4% (active) in experiment [11]; 72.4% in experiment [12]. The growth in experiment [13] is 88.7%; in [14] it was 48.1%; in experiment [15], 109%; in experiment [16], 76.7%; in experiment [17] it was 40%; in [18] it was 101%. The growth in experiment [19] was -51% (active); in experiment [20] it was 26.9%.

For the molecule `Nc1nc(Cl)cc(Cl)n1`, the growth in [1] is 102%; in experiment [2] it was 86.8%; in experiment [3], 91.4%; in [4] it was 113%; in experiment [5], 102%; in experiment [6], 98.5%. In addition, the growth in [7] is 98.8%; in experiment [8] it was 107%; in experiment [9], 92.5%; in experiment [10], 119%; in experiment [11] it was 96%; in [12], 103%. In addition, the growth in experiment [13] is 110%; in experiment [14] it was 95.2%; in experiment [15] it was 93.6%; in experiment [16] it was 105%; in experiment [17] it was 102%; in experiment [18], 118%. Further, the growth in experiment [19] was 108%.

`Oc1cccnc1CN1CCCC1`: the growth in experiment [1] was 95.3%; in [2], 108%; in [3], 96.1%; in experiment [4], 104%; in [5], 94.8%; in experiment [6], 89.7%. In addition, the growth in [7] was 99.8%; in experiment [8], 102%; in experiment [9], 96.6%; in experiment [10], 107%; in experiment [11], 108%; in experiment [12] it was 106%. The growth is 97.6% in [13]; 92.1% in [14]; 111% in experiment [15]; 105% in experiment [16]; 97% in experiment [17]; 108% in experiment [18]. Moreover, the values for the growth in experiment [19] and in experiment [20] were 101% and 94.2%, respectively.

`COC(=O)c1ccccc1C(=O)c1c(C)cc(C)cc1C`: the growth is 101% in [1]; 93.8% in [2]; 96.5% in [3]; 103% in experiment [4]; 91.2% in experiment [5]; 90% in experiment [6]. Also, the growth is 101% in experiment [7]; 92.5% in [8]; 102% in experiment [9]; 94.9% in experiment [10]; 94% in [11]; 109% in experiment [12]. Also, the growth was 99.9% in [13]; 92.9% in experiment [14]; 88.3% in [15]; 101% in experiment [16]; 96.4% in experiment [17]; 88.9% in experiment [18]. Also, the values for the growth in [19] and in [20] were 99.2% and 87.9%, respectively.

As to `CC(=O)N=c1ccc2nc3c(cc(N)c4ccccc43)oc-2c1`, the growth in experiment [1] was -75.5% (active); in experiment [2], 1.15% (active); in experiment [3], 34%; in [4] it was -11.1% (active); in [5] it was -73.7% (active); in experiment [6] it was 2.46% (active). Also, the growth in experiment [7] was -100% (active); in [8] it was -61.2% (active); in [9], -74.3% (active); in experiment [10] it was -2.3% (active); in [11], -42.4% (active); in experiment [12] it was 2.37% (active). Moreover, the growth was -72.8% (active) in experiment [13]; -43.9% (active) in [14]; 47.6% in [15]; 32.5% in [16]; -23.1% (active) in experiment [17]; 80.5% in experiment [18]. The values for the growth in experiment [19] and in experiment [20] were -11.5% (active) and -37.2% (active), respectively.

In the case of `CCOc1ccncc1[N+](=O)[O-]`, the growth in experiment [1] was 110%; in [2], 107%; in [3], 101%; in experiment [4], 125%; in [5], 96.9%; in [6], 106%. Also, the growth in experiment [7] was 106%; in experiment [8], 100%; in [9], 99.6%; in experiment [10], 102%; in experiment [11], 104%; in experiment [12] it was 104%. Also, the growth in [13] is 110%; in experiment [14], 99.9%; in experiment [15] it was 104%; in experiment [16], 115%; in experiment [17] it was 103%; in experiment [18], 121%. Besides, the growth was 109% in experiment [19] and 102% in experiment [20].

With `Cc1cc(C(=O)NN)c(C#N)c(=O)[nH]1`, the growth in experiment [1] was 105%; in experiment [2], 124%; in experiment [3], 84.6%; in [4] it was 95.3%; in experiment [5] it was 104%; in [6], 91.1%. The growth was 95.7% in [7]; 89.8% in [8]; 97.7% in [9]; 91.8% in experiment [10]; 100% in experiment [11]; 109% in [12]. Besides, the growth in experiment [13] was 88.4%; in experiment [14], 88.3%; in experiment [15] it was 115%; in experiment [16], 105%; in [17], 96.8%; in experiment [18], 95.7%. The growth in experiment [19] is 95.9%; in experiment [20] it was 111%.

As to `NC(CO)(CO)c1ccccc1`, the growth in experiment [1] is 97.2%; in experiment [2], 100%; in [3], 88.7%; in experiment [4], 107%; in experiment [5], 97.3%; in [6], 100%. Besides, the growth is 97.9% in [7]; 101% in experiment [8]; 101% in experiment [9]; 106% in experiment [10]; 107% in [11]; 113% in experiment [12]. In addition, the growth in [13] was 108%; in experiment [14], 88.6%; in experiment [15], 96.9%; in experiment [16], 112%; in [17], 96.1%; in experiment [18], 101%. For the same molecule, the growth was 90% in [19] and 108% in experiment [20].
